The nature of experiment [1]: P. berghei load reduction in hepatocytes – cell-based, HepG2, luciferase luminescence, HepG2 viability, primary screen (AID 624349; in the data active = parasite load remaining mostly below about 12%, no sharp cut-off; inactive = mostly above about 10%;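 also: 100% = mean of DMSO negative control wells on the same plate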). The settings on record: P. berghei liver stage in HepG2, luciferase luminescence, concentration not given here; parasite load remaining: stronger effect = lower value; viability: measured here: HepG2 viability without parasites.
Experiment [2] can be described thus: signal quenchers or enhancers, Cy5 substrate/SSB – biochemical, NIH Clinical Collection, E. coli SSB, artefact control for HCV NS3 helicase inhibitor project (AID 743268; call rule not given here). The following applies: Cy5-oligo bound E. coli SSB, fluorescence interference.
Experiment [3] relates to Hepatitis C virus NS3 helicase. Description: blockers of NS3h binding to DNA – biochemical, fluorescence polarization, NIH Clinical Collection, primary screen (AID 743270; call rule not given here). The settings on record: NS3 helicase binding to Cy5-dT15 DNA, stronger effect = higher value, concentration not given here. (Polarisation of emitted light reports the rotation of a fluorescent probe.)
Experiment [4] concerns the target Single-stranded DNA-binding protein (Escherichia coli (strain K12)) (UniProt P0AGE0). The experiment is described as follows: SSB-ssDNA binding inhibitors – biochemical, fluorescence polarization, NIH Clinical Collection, counter-screen for HCV NS3 helicase inhibitor project (AID 743271; in the data active = inhibition above about 28%). The settings on record: E. coli SSB-DNA binding, stronger effect = higher value, concentration not given here.

The nature of experiment [5]: compounds distorting NS3 helicase fluorescence signal – biochemical, NIH Clinical Collection, artefact control for HCV NS3 helicase inhibitor project (AID 743272; call rule not given here;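 also: HCV NS3 helicase with a Cy5 labelled single stranded DNA probe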). The following applies: fluorescence interference counterscreen, HCV NS3 helicase assay; stronger effect = lower value. A general note: Counterscreens check selectivity or assay interference.
Experiment [6] can be described thus: modulation of C. elegans fzo-1 (AID 1259413; call rule not given here;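 also: fzo-1 mutant C. elegans worms in liquid wells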). The settings on record: C. elegans fzo-1 modulator screen, mean read-out; stronger effect = higher value.
The nature of experiment [7]: viability loss with induced miR-34 in A549 – imaging, A549 dox-inducible miR-34, nuclei and caspase counts, primary screen (AID 1347080;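 active = compounds whose cell count with miR-34 switched on is under 0.7 times the count with it off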). The settings on record: A549 miR-34 inducible, Hoechst nuclei count, 48 h.
Experiment [8] is described as follows: galactose survival enhancers in mitochondrial complex I cybrids – cell-based, galactose medium, ATP luminescence, primary screen (AID 1645843;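 active = z-score of at least 1.8 in each of two replicates, scored against plate mean and spread of sample wells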;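 also: positive z means more ATP and so rescue of galactose-driven cybrid death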). The following applies: complex I mutant cybrid cells, 72 h, stronger effect = higher value.
Experiment [9] has as its system F380Y. The experiment is described as follows: BK channel mutant inhibitors and activators – cell-based, U2OS BacMam, thallium flux, beta subunits, selectivity assay, profiling panel (AID 1259406).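 Also: initial slope of Thallos dye fluorescence rise after thallium is added; log ratio against the mean of 0.3% DMSO vehicle wells on the same plate.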 The settings on record: U2OS BacMam BK variants, at 30 µM.
Experiment [10] has as its system F380Y/beta1. The description is as above. The following applies: U2OS BacMam BK variants, at 30 µM.
In experiment [11] the test system is F380Y/beta2Delta. The experiment is described as above. The settings on record: U2OS BacMam BK variants, at 30 µM.
The subject of experiment [12] is F380Y/beta4. Described as above. The following applies: U2OS BacMam BK variants, at 30 µM.
In experiment [13] the target is Calcium-activated potassium channel subunit alpha-1 (Homo sapiens) + Leucine-rich repeat-containing protein 26 (Homo sapiens) (UniProt Q12791+Q2I0M4). Described as above. The settings on record: U2OS BacMam BK variants, F380Y/Slo1WT/gamma1, at 30 µM.
Experiment [14] deals with R275C. The experiment is described as above. The following applies: U2OS BacMam BK variants, at 30 µM.
Experiment [15] concerns R275C/beta1. Described as above. The settings on record: U2OS BacMam BK variants, at 30 µM.
Experiment [16] deals with R275C/beta2Delta. Described as above. The following applies: U2OS BacMam BK variants, at 30 µM.
Experiment [17] has as its system R275C/beta4. Described as above. The settings on record: U2OS BacMam BK variants, at 30 µM.
Experiment [18] has as its system R275C/Slo1WT/beta2. The description is as above. The following applies: U2OS BacMam BK variants, at 30 µM.
For experiment [19], the system named is Neuropilin-2 / VEGF-C interaction (human). The experiment is described as follows: small molecules blocking Neuropilin-2/VEGF-C interaction – biochemical, microplate binding format, z-score (AID 743281; call rule not given here). The following applies: microplate NRP2/VEGF-C binding assay; stronger effect = lower value.
Experiment [20] in a line: MELAS cybrid and Rieske KO viability enhancers – cell-based, MELAS cybrids, Rieske KO mouse fibroblasts, CellTiter-Glo, primary screen (AID 1508586;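 active = mean z-score across replicates of 1.96 or higher in either the MELAS or the Rieske mutant cell line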;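 also: z relative to plate mean and SD of compound and empty wells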). The settings on record: low glucose. On the technique in general: In ATP-based viability assays light output follows the ATP content of the culture.
Where [21] appears, read: stronger effect = lower value, cell number ratio, induced over uninduced.
Setting [22] is: measured here: relative caspase fold change +Dox/-Dox.
The mark [23] stands for this setting: measured here: total cells with miR-34 induction, stronger effect = lower value.
The mark [24] stands for this setting: measured here: total cells without miR-34 induction.

Several values for one entry are separate records, joined by “and”; a condition that tells them apart may be missing. Equal values may be shown once. Activity calls are given as the source filed them.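 The calls were made as follows, unless noted: active = thallium flux through the channel raised or lowered by more than 3 SD from vehicle-only wells, actives on both sides; inactive = the rest.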

Chain of Calcium-activated potassium channel subunit alpha-1 (Homo sapiens) + Leucine-rich repeat-containing protein 26 (Homo sapiens) (Q2I0M4 whole entry, looked up, one chain of several): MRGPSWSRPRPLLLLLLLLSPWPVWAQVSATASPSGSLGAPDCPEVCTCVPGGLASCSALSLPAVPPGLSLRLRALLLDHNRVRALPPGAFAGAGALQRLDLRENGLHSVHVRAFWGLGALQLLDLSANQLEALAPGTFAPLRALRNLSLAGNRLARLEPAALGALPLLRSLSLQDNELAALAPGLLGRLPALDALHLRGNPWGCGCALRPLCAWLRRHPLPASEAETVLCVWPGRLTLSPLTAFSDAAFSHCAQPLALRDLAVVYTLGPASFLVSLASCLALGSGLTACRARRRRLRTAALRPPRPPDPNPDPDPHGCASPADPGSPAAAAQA

Usually viability stands for a read-out of living cells in per cent, often relative to untreated cells. By inhibition is commonly meant the change of the read-out against control, counted positive when it falls. Regarding `CC(=O)C1(O)CCC2C3CC(C)C4=CC(=O)C=CC4(C)C3(F)C(O)CC21C` (stereo unspecified), in experiment [1], the parasite load remaining is 94.8% (inactive). Besides, the viability in experiment [1] was 93.8%. Moreover, the fluorescence ratio in experiment [2] was 1.07 (inactive); in experiment [5], 1 (inactive). In addition, the inhibition is -0.45% (inactive) in experiment [3] and -0.48% (inactive) in experiment [4]. In addition, in experiment [6], the mean signal was 265 (inactive). In addition, the results for the fold change in experiment [7] (setting [21]) and in [7] (setting [22]) were 0.925 (inactive) and 2.07, respectively. Besides, the results for the cell count in [7] (setting [23]) and in [7] (setting [24]) were 7970 and 8610, respectively. Moreover, the z-score in [8] is -0.02 (inactive). Besides, the log fold change Tl+ flux in experiment [9] is -0.0303 (inactive); in [10] it was 0.0429 (inactive); in experiment [11], -0.0137 (inactive); in [12], -0.0225 (inactive); in experiment [13], -0.014 (inactive); in experiment [14] it was -0.0154 (inactive). The log fold change Tl+ flux was 0.00875 (inactive) in [15], -0.0161 (inactive) in experiment [16], 0.055 (inactive) in [17] and 0.00372 (inactive) in experiment [18].

With `COC(=O)Nc1nc2ccc(C(=O)c3ccc(F)cc3)cc2[nH]1`, the parasite load remaining in experiment [1] is 68.5% (inactive) and 34.2% (inactive). Moreover, in [1], the viability is 85.5% and 74.5%. For the same molecule, the fluorescence ratio in experiment [2] is 1.06 (inactive); in experiment [5], 0.95 (inactive). Further, the inhibition in experiment [3] is -1.19% (inactive); in [4], -0.87% (inactive). In addition, the z-score is 0.511 (inactive) in [19]; -2.49 (inactive) and -1.97 (inactive) in experiment [20] (MELAS cybrid survival, CellTiter-Glo 48 h, stronger effect = higher value); 1.69 and 0.533 in experiment [20] (Rieske KO mouse fibroblast survival, CellTiter-Glo 72 h); -1.28 (inactive) and -0.83 (inactive) in experiment [8]. Further, the mean signal in [6] is 249 (inactive). Further, the fold change was 1.22 (inactive) and 1.03 (inactive) in [7] (setting [21]); 1.31 and 0.65 in experiment [7] (setting [22]). The cell count in experiment [7] (setting [23]) was 1820 and 2010; in experiment [7] (setting [24]), 1490 and 1950. Besides, the log fold change Tl+ flux was -0.0412 (inactive) in [9]; 0.0196 (inactive) in experiment [10]; -0.0407 (inactive) in [11]; -0.0852 (inactive) in [12]; 0.00265 (inactive) in experiment [13]; -0.0283 (inactive) in experiment [14]. The log fold change Tl+ flux in [15] is -0.0436 (inactive); in experiment [16] it was -0.052 (inactive); in experiment [17] it was 0.0237 (inactive); in experiment [18], 0.00461 (inactive).

In the case of `Cc1nnc(SCC2=C(C(=O)O)N3C(=O)C(NC(=O)Cn4cnnn4)C3SC2)s1` (stereo unspecified), the parasite load remaining in experiment [1] was 65.6% (inactive). Further, in experiment [1], the viability was 110%. In addition, the mean signal in experiment [6] was 235 (inactive). For the same molecule, the fold change in experiment [7] (setting [21]) was 0.923 (inactive); in experiment [7] (setting [22]), 1.36. Further, the results for the cell count in experiment [7] (setting [23]) and in [7] (setting [24]) were 10000 and 10800, respectively. In experiment [8], the z-score is -0.49 (inactive). In addition, the log fold change Tl+ flux in [9] was -0.00444 (inactive); in experiment [10] it was -0.0723 (inactive); in [11] it was 0.025 (inactive); in experiment [12], 0.028 (inactive); in experiment [13], 0.00509 (inactive); in experiment [14], 0.00777 (inactive). Moreover, the log fold change Tl+ flux in experiment [15] was 0.00195 (inactive); in [16], 0.0237 (inactive); in experiment [17] it was -0.0318 (inactive); in experiment [18] it was 0.0155 (inactive).

Consider `CN1CCC[C@H]1c1cccnc1`, for which, in [1], the parasite load remaining was 58.8% (inactive) and 68.1% (inactive) and 77.4% (inactive). Further, in experiment [1], the viability was 92.8% and 95.3% and 105%. In addition, the fluorescence ratio in experiment [2] was 1.1 (inactive); in experiment [5], 0.97 (inactive). In addition, the inhibition in experiment [3] is -3.18% (inactive); in experiment [4], -0.48% (inactive). Moreover, the mean signal in experiment [6] is 289 (inactive). Besides, the fold change in experiment [7] (setting [21]) was 1 (inactive) and 0.879 (inactive); in [7] (setting [22]), 1.38 and 3.3. The cell count in [7] (setting [23]) was 11100 and 11800; in [7] (setting [24]) it was 11100 and 13400. Further, in experiment [8], the z-score was 1.02 (inactive). Moreover, the log fold change Tl+ flux is 0.0275 (inactive) in [9]; 0.0102 (inactive) in experiment [10]; 0.027 (inactive) in experiment [11]; 0.0603 (inactive) in [12]; -0.0145 (inactive) in [13]; 0.033 (inactive) in experiment [14]. Moreover, the log fold change Tl+ flux in [15] was 0.0044 (inactive); in experiment [16], 0.0329 (inactive); in experiment [17], -0.0173 (inactive); in experiment [18], -0.00315 (inactive).

`CN(C)C1C(=O)C(C(N)=O)=C(O)C2(O)C(=O)C3=C(O)c4c(O)ccc(Cl)c4C(O)C3CC12` (stereo unspecified): the parasite load remaining in experiment [1] was 84.6% (inactive). Moreover, the viability in experiment [1] was 103%. The fluorescence ratio in [2] is 1.05 (inactive); in [5], 0.84 (inactive). In addition, the inhibition in [3] is -11.4% (inactive); in experiment [4], -1.24% (inactive). For the same molecule, the mean signal in experiment [6] is 261 (inactive). For the same molecule, the fold change was 0.964 (inactive) in experiment [7] (setting [21]) and 1.22 in experiment [7] (setting [22]). In addition, the cell count in experiment [7] (setting [23]) is 5440; in [7] (setting [24]) it was 5650. The z-score in experiment [8] is -1.45 (inactive). Moreover, the log fold change Tl+ flux in [9] was -0.0288 (inactive); in experiment [10] it was -0.00371 (inactive); in [11] it was -0.0136 (inactive); in experiment [12], 0.00837 (inactive); in experiment [13], 0.0307 (inactive); in [14] it was -0.0571 (inactive). In addition, the log fold change Tl+ flux in experiment [15] was -0.0108 (inactive); in experiment [16], -0.203 (active); in [17] it was -0.101 (inactive); in experiment [18], -0.0217 (inactive).

Regarding `CCOC(=O)CCC(=O)OC1C(OC2C(C)C(OC3CC(C)(OC)C(O)C(C)O3)C(C)C(=O)OC(CC)C(C)(O)C(O)C(C)C(=O)C(C)CC2(C)O)OC(C)CC1N(C)C` (stereo unspecified), the parasite load remaining in experiment [1] is 56% (inactive). Besides, the viability in [1] turned out to be 94.7%. The fluorescence ratio was 1.07 (inactive) in [2] and 0.98 (inactive) in experiment [5]. The inhibition is 0.45% (inactive) in experiment [3] and 0.29% (inactive) in experiment [4]. Also, the mean signal in [6] was 242 (inactive). Further, the fold change in [7] (setting [21]) is 0.96 (inactive); in experiment [7] (setting [22]) it was 1.93. Besides, the values for the cell count in experiment [7] (setting [23]) and in experiment [7] (setting [24]) were 10400 and 10900, respectively. In addition, the z-score in experiment [8] is 0.77 (inactive). Also, the log fold change Tl+ flux is -0.00772 (inactive) in experiment [9]; 0.06 (inactive) in experiment [10]; -0.0119 (inactive) in experiment [11]; -0.0302 (inactive) in experiment [12]; -0.0035 (inactive) in [13]; -0.135 (active) in experiment [14]. The log fold change Tl+ flux was 0.019 (inactive) in experiment [15], -0.0301 (inactive) in experiment [16], -0.00612 (inactive) in experiment [17] and 0.000174 (inactive) in experiment [18].
